# Assay results as given in PubChem BioAssay (NCATS).
# Calls of active or inactive are those of the source. Calls come from the whole dose curve; as a rule, active = well fitted inhibition curve with a large enough effect; inconclusive = small, poorly fitted or top-dose-only effect; inactive = no such curve, though single readings can be large or run the other way.
# Test: qHTS assay for measurement of the activity of small molecule inhibitors on Zika virus induced Caspase-3 activity in human astrocytoma cells (AID 1224859)
# Conditions: SNB-19 ZIKV-induced caspase-3/7, luminescence, 6 h; series mostly up to 45.7 µM; activity change, negative = inhibition: at the top concentration
# From the text: National Center for Advancing Translational Sciences [NCATS]
# Johns Hopkins University School of Medicine
# Increase in the Caspase-3 activity indicates an activation of apoptosis cell death pathway caused by Zika virus infection in certain types of neuronal cells including human neural progenitor cells (hNPCs), astrocytes, and astrocytoma cell line (SNB-19). This cell-based caspase-3 activity assay measures the increased caspase-3 activity in the astrocytoma cell line (SNB-19) after a 6-hour Zika virus infection with a luminescence readout. A decrease in the luminescence signal in this assay by small molecule treatment indicates an inhibitory effect of that small molecule on the Zika virus induced caspase-3 activity that may correlate with its effect on reduction of Zika virus caused cell death.
# The medium for SNB-19 cells is composed of RPMI 1640 (ATCC, Cat.# 30-2001), 10% fetal bovine serum (FBS) (GE healthcare Life Sciences, Cat.# SH30071.03), and 1% Pen/Strep (Gibco, Cat.# 15140-122). A Caspase-Glo 3/7 assay kit (catalog number G8092; Promega, Madison, WI) was used to detect caspase-3 activity induced by Zika virus infection in human cells. The reagent mixture was reconstituted as described in the protocol from the manufacturer. Polystyrene tissue culture treated and PDL coated white plates were obtained from Greiner Bio-One (Monroe, NC). Cells were seeded in 384- or 1536-well assay plates and cultured at 37 C with 5% CO2 for 16 to 20 hours. The typical cell seeding density in the 1536-well plate assay is 250 cells/well in 3ul medium for SNB-19 cells in tissue culture treated plates. Compounds were added to cells and incubated for one hour before addition of ZIKV solution to cells (2 FFU/cell). After incubation at 37 C with 5% CO2 for 6 hours, the reagent mixture of Caspase-Glo 3/7 assay kit was added to each well, followed by incubation at room temperature for 30 minutes. The luminescence intensity of the assay plates was measured using a ViewLux plate reader (PerkinElmer). Data were normalized by using the cell-containing wells without ZIKV as a negative control (0% induction of caspase 3/7 activity) and wells containing ZIKV infected cells (Caspase-3 activity induced) as a positive control (100% induction of caspase 3 activity). The percentage inhibitions of the increased Caspase-3 activity by small molecule inhibitors were then calculated.
row,SMILES,"activity change, negative = inhibition"
1,CC(=O)OC[C@H]1O[C@@H](n2ncc(=O)[nH]c2=O)[C@H](OC(C)=O)[C@@H]1OC(C)=O,1.41% (inactive)
2,CC[C@]12CCCN3CCc4c(n(c5ccccc45)C(=O)C1)[C@@H]32,24.7% (inactive)
3,CC(C(=O)O)c1cccc(Oc2ccccc2)c1 (stereo not given),-3.01% (inactive)
4,COc1ccc(C(=O)c2ccccc2)c(O)c1,-22.7% (inactive)
5,CCC1NC(=O)c2cc(S(N)(=O)=O)c(Cl)cc2N1 (stereo not given),-2.94% (inactive)
6,NCCNc1cccc2ccccc12,-7.45% (inactive)
7,N#C/C(=C1\SCC(c2ccccc2Cl)S1)n1ccnc1 (stereo not given),12% (inactive)
8,COc1cc(NS(=O)(=O)c2ccc(N)cc2)ncn1,-5.64% (inactive)
9,CCN[C@@H]1C[C@H](N)[C@@H](OC2OC(CN)=CCC2N)[C@H](O)[C@H]1O[C@H]1OC[C@](C)(O)[C@H](NC)[C@H]1O (stereo not given in full),15.8% [at 0.568 µM] (inactive)
10,NCCNC(=O)c1ccc(Cl)cn1,-18.5% (inactive)
11,NC(=S)N/N=C/c1cccnc1,-5.71% (inactive)
12,NS(=O)(=O)c1cc(C(=O)O)cc(N2CCCC2)c1Oc1ccccc1,-8.43% (inactive)
13,CCN(CC)CCOc1ccccc1C(=O)CCc1ccccc1,-3.57% (inactive)
14,CC(=O)NC(=O)c1ccccc1O,12.2% (inactive)
15,CCC(C(=O)OCCOCCN(CC)CC)c1ccccc1 (stereo not given),-0.387% (inactive)
16,COc1ccccc1N1CCN(CCCCNC(=O)c2ccc(-c3ccc(C(C)=O)cc3)cc2)CC1,4.5% (inactive)
17,CCN(CC)CCOC(=O)C(Cc1cccc2ccccc12)CC1CCCO1 (stereo not given),16.8% (inactive)
18,CC(=C(CCOC(=O)C(C)C)SSC(CCOC(=O)C(C)C)=C(C)N(C=O)Cc1cnc(C)nc1N)N(C=O)Cc1cnc(C)nc1N,-9.5% (inactive)
19,CN1CCN(c2cc3c(cc2F)c(=O)c(C(=O)O)cn3-c2ccc(F)cc2)CC1,-10.9% (inactive)
20,Cc1ccc(-c2ncc(Cl)cc2-c2ccc(S(C)(=O)=O)cc2)cn1,1.73% (inactive)

row,SMILES,"activity change, negative = inhibition"
1,CCCCOC(=O)CC(CC(=O)OCCCC)(OC(C)=O)C(=O)OCCCC,-3.15% (inactive)
2,Cc1ccc(S(=O)(=O)NC(=O)NC2CCCC2)cc1,-6.32% (inactive)
3,CN(C)CCOC(c1ccc(Cl)cc1)c1ccccn1 (stereo not given),1.15% (inactive)
4,O=C(O)P(=O)(O)O,3.16% (inactive)
5,CCC(Cc1c(I)cc(I)c(N)c1I)C(=O)O (stereo not given),-5.53% (inactive)
6,O=S(=O)(O)c1ccc(O)cc1,19.6% (inactive)
7,O=C(O)c1ccc(S(=O)(=O)N(Cl)Cl)cc1,12.6% (inactive)
8,CC1(C)OC[C@@H]2O[C@@]3(C(=O)O)OC(C)(C)O[C@H]3[C@@H]2O1,0.885% (inactive)
9,CCN(CC)CCOc1ccc2c(c1)C(=O)c1cc(OCCN(CC)CC)ccc1-2,-7.78% (inactive)
10,O[C@@H](c1cc(C(F)(F)F)nc2c(C(F)(F)F)cccc12)[C@H]1CCCCN1,59.5% (inactive)
11,FC(F)(F)C(F)(F)C(F)(F)C(F)(F)C(F)(F)C(F)(F)C(F)(F)C(F)(F)Br,-9.48% (inactive)
12,CN(CCCN1c2ccccc2CCc2ccccc21)CC(=O)c1ccc(Cl)cc1,8.98% (inactive)
13,CCCCC(CC)COC(=O)c1ccc(N(C)C)cc1 (stereo not given),-11% (inactive)
14,CC1(COc2ccc(CC3SC(=O)NC3=O)cc2)CCCCC1 (stereo not given),-3.24% (inactive)
15,O=C(O)CCc1nc2ccccc2[nH]1,-5.22% (inactive)
16,CN1CCN(c2c(F)cc3c(=O)c(C(=O)O)cn4c3c2SCC4)CC1,-0.983% (inactive)
17,CN1CCN(C2=Nc3ccccc3Sc3ccc(Cl)cc32)CC1,4.48% (inactive)
18,C[C@@]12C(=O)OC(=O)[C@]1(C)C1CCC2O1,-9.01% (inactive)
19,CCCCNC(=O)NS(=O)(=O)c1ccc(N)cc1,-2.88% (inactive)
20,CC(CNC1CCCCC1)OC(=O)c1ccccc1 (stereo not given),1.17% (inactive)
